High-throughput results from PubChem BioAssay.
Compounds with a hit are over-represented: about 18% of the library has one in this group of screens.
TDP1 cell noCPT – qHTS for Inhibitors of human tyrosyl-DNA phosphodiesterase 1 (TDP1): qHTS in cells in absence of CPT | Potency, µM (doses to about 46.2 µM), actives largely listed as inhibitors | DT40 Tdp1-/- hTDP1 cells, no CPT, ATP luminescence, 48 h | actives 15% (n = 420,000); note: nearly all actives have a fitted effect of over 55% in size
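Cells were dispensed at 400 per well, compounds added by pin tool, plates incubated ≥48 hr at 37 °C, then CellTiter-Glo added for 30 min at room temperature before luminescence reading. Line: DT40 Tdp1-/- complemented with hTDP1; camptothecin omitted.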
IL1B secr inh – inflammasome signaling inhibition, IL-1 beta readout | THP-1 LPS/ATP IL-1B secretion, AlphaLISA, 16 h; active compounds read low | activity change, % at 57.5 µM | actives 4.7% (n = 360,000); in the data active = activity change below about -50%; inconclusive = mostly about -30% to -49%
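Secreted IL-1B measured by AlphaLISA bead assay after 16 h compound exposure of THP-1 cells; compounds (final up to 57.5 uM) added 1 h before LPS (250 ng/mL) and ATP (1.25 mM) stimulation; lower signal means less secretion.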
LDHA inh – inhibitors of human lactate dehydrogenase A; AID 1347041; actives 0.15% (n = 480,000); activity change, % (values are at about 110 or 230 µM); purified LDHA, NADH/diaphorase-resazurin fluorescence; active compounds read low; in the data active = activity change below about -30%; inconclusive = mostly about -25% to -30%
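Resorufin fluorescence (ex540/em590), read at 0 and 20 min after diaphorase/resazurin addition, reports the NADH left after a 5 min room-temperature reaction of 2 nM human LDH5 with 0.06 mM NADH and 0.2 mM pyruvate.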
DT40 TDP1 CPT – DT40-hTDP1 cell growth loss with CPT | chicken DT40 Tdp1-/-;hTDP1 cells + 20 nM CPT, ATP luminescence, 48 h | Potency, µM (titrated, usually from 46.2 µM), most hits filed as inhibitors | actives 12% (n = 420,000); note: nearly all actives have a fitted effect of over 55% in size
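Cell growth measured by CellTiter-Glo luminescence after a minimum 48 h, 37 C compound exposure with 20 nM CPT in Tdp1-knockout DT40 cells stably expressing hTDP1, seeded 400/well; qHTS titration format.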
Gal4-VP16 FLuc – counter-screen for ROR gamma inhibitors: Gal4-VP16 reporter. Drosophila S2 Gal4-VP16 UAS-luciferase, luminescence, 20 h. Potency, µM (highest dose often 53.6 µM), hits mostly inhibitors. actives 3.5% (n = 310,000);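 note: Gal4-VP16 expression switched on by copper sulfate through the metallothionein promoter; nearly all actives have a fitted effect of over 50% in size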
RORg inh – blocks mouse ROR gamma transcriptional activity | P51450 | Drosophila S2 Gal4-RORgamma UAS-luciferase reporter, 20 h | Potency, µM (titrated, usually from 53.6 µM), hits mostly inhibitors | actives 5.4% (n = 310,000) | AID 2551; note: nearly all actives have a fitted effect of over 60% in size
Target sequence (P51450 whole entry, looked up, the tested form may be a part): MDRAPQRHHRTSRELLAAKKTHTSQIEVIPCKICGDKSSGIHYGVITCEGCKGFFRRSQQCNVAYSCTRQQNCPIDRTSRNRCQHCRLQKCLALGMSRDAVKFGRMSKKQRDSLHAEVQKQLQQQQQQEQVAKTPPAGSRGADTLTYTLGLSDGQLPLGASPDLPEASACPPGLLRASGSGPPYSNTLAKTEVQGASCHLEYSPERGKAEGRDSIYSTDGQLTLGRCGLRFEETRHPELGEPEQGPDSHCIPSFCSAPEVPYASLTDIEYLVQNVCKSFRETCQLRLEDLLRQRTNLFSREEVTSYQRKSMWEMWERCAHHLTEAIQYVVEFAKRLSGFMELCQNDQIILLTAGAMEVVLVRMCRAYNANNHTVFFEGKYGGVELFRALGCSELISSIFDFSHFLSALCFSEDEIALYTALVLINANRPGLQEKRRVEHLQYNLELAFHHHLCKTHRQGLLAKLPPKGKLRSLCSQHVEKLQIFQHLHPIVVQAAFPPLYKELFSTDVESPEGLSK
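Luciferase reporter read in Schneider cells carrying Gal4-RORγ (mouse) and UAS-Photinus luciferase; cells given compound 1 h before 700 uM copper sulfate induction, then incubated 20 h at ambient temperature.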
Hits are given with their value; i = inactive; ? = inconclusive; nt = no result shown; [ ] = remark or other dose. Unless noted, calls come from the whole dose curve; as a rule, active = well fitted curve in the direction sought with a large enough effect; inconclusive = small, poorly fitted or top-dose-only effect, or another doubt; inactive = no such curve, though single readings can be large; an effect the other way counts as inactive or inconclusive.

SMILES	TDP1 cell noCPT	IL1B secr inh	LDHA inh	DT40 TDP1 CPT	Gal4-VP16 FLuc	RORg inh
COC(=O)c1ccc(CSc2nnc(C)s2)cc1	10µM	i	i	12µM	i	i
COc1ccccc1Nc1cc(C)nc2nc(-c3ccccc3)nn12	?	nt	i	16.4µM	nt	nt
C#Cc1cccc(NCC(=O)N2CCCCCCC2)c1	nt	nt	i	nt	nt	nt
COc1ccc(CCNC(=O)COc2ccc3ccc(=O)oc3c2)cc1	nt	nt	i	nt	nt	nt
O=C(CCN1N=C(c2ccccc2)CCC1=O)NC1CCCCC1	i	-51	i	i	nt	nt
O=C(OCC(=O)N(Cc1ccccc1)Cc1ccccc1)c1ccccc1O	?	i	i	18.4µM	nt	nt
O=C(NC1CCCCC1)c1ccc(-c2ccccc2[N+](=O)[O-])o1	i	i	i	i	?	?
CNC(=O)CN(Cc1ccccc1)S(=O)(=O)c1ccccc1	i	i	i	i	i	i[10 µM]
COc1cc2oc(=O)cc(-c3ccc(-c4ccc(F)c(Cl)c4)cc3)c2c(OC)c1OC	15µM	i	i	18µM	i	i
COc1ccc(NC(=O)CSCc2cnn(-c3ccccc3)c2-n2cccc2)cc1	16.4µM	nt	i	?	nt	nt
CN(C)c1ccc(-c2cc([C@H]3[C@@H]4C=CCC[C@@]4(C)C(=O)N3Cc3ccccc3)ccc2F)cc1	23.1µM	i	i	?	i	i
COc1ccc(-c2n[nH]c3c2C(c2ccccn2)N(C)C3=O)cc1 (stereo unspecified)	i	nt	i	?	nt	nt
COC(=O)C(=Cc1ccccc1[N+](=O)[O-])C(=O)OC	11.6µM	-65.5	i	8.2µM	i	?
COc1ccccc1-c1cnc(C(O)c2ccc(C)cc2)[nH]1 (stereo unspecified)	18.4µM	i	i	i	nt	nt
O=C(Nc1ccc(-n2cccn2)cc1)C1CCN(Cc2ccccn2)CC1	i	?	i	i	i	i
CC1(C)SC(=S)N(/N=C/c2ccccc2)C1N(O)C(=O)Nc1ccc([N+](=O)[O-])cc1 (stereo unspecified)	18.4µM	?	i	16.4µM	3.55µM	?
C#CCn1c(=NC(=O)c2cccs2)sc2cccc(OCC)c21	21µM	i	i	i	i	i
COc1cccc(/C=N/NC(N)=S)c1OS(=O)(=O)c1ccccc1	i	i	i	?	?	?
CCN(CC(=O)Nc1ccccc1C(F)(F)F)C(=O)c1cc(=O)c2cc(C)ccc2o1	nt	nt	i	nt	nt	nt
COCC(C)n1c(SCc2ccc(C(=O)OC)cc2)nc2ccccc2c1=O (stereo unspecified)	9.2µM	i	i	11.6µM	i	?
O=C(C1CCN(S(=O)(=O)Cc2ccccc2)CC1)N1CCN(c2ccc(F)cc2)CC1	?	nt	i	23µM	nt	nt
O=C(NC1CCC(O)CC1)c1ccc(-c2ccc([N+](=O)[O-])cc2)o1 (stereo unspecified)	16.4µM	i	i	16.4µM	?	i
CC(C)C[C@@H](C(=O)NC1CC1)N1C(=O)N2CCc3c([nH]c4ccccc34)[C@@]2(C)C1=O	?	i	i	?	i	i
Cc1ccc2[nH]c(CSc3nnc(NC(=O)COc4ccccc4C)s3)cc(=O)c2c1	?	nt	i	?	nt	nt
CN(CC(=O)Nc1ccc(Cl)c(Cl)c1)CC(=O)N(CCC#N)c1ccccc1F	nt	nt	i	nt	nt	nt
SMILES	TDP1 cell noCPT	IL1B secr inh	LDHA inh	DT40 TDP1 CPT	Gal4-VP16 FLuc	RORg inh
O=C(C1CCC(CNS(=O)(=O)c2cccs2)CC1)N1CCN(c2ccc(F)cc2)CC1 (stereo unspecified)	21µM	?	i	?	i	?
CCOC(=O)c1c(C)[nH]c(CCC(=O)NCc2ccc(OC)cc2OC)c1C	16.4µM	nt	i	?	nt	nt
Cc1ccc(-c2csc3n[nH]c(=S)n23)cc1	i	i	i	i	8.91µM	2.51µM
Cc1cc(NC(=O)/C=C/c2ccccc2Cl)n(-c2nc3ccccc3[nH]2)n1	10µM	i	i	?	1.3µM	1.8µM
Cc1ccc(S(=O)(=O)N2CCCc3cc(NC(=O)c4c(F)cccc4F)ccc32)cc1	?	?	i	?	i	i
Cc1ccc(-n2nnnc2SCC(=O)Nc2ccc(N3CCN(C)CC3)cc2)c(C)c1	18.4µM	i	i	?	i	i
O=C(O)c1ccc(-n2cccc2/C=C2\SC(=O)N(Cc3ccc(Cl)cc3)C2=O)cc1	nt	nt	i	nt	nt	nt
COc1cccc(OC)c1C(=O)NCCNc1nc2cc(C)cc(C)c2cc1C#N	?	?	i	?	nt	nt
COc1ccc(C(CC(=O)Nc2cc(Cl)c(OC)cc2OC)N2Cc3ccccc3C2=O)cc1 (stereo unspecified)	?	nt	i	?	nt	nt
Cc1ccccc1N=C/C=C1/C=C(c2ccccc2)OC(C)(C)O1	?	i	i	?	i	?
CCn1c(SCc2ccc(C)cc2)nnc1C1CCN(S(=O)(=O)c2ccc(OC)cc2)CC1	?	i	i	?	i	?
COc1ccc(N2c3ccccc3CN(Cc3ccccc3)[C@@H](C)[C@H]2Cc2cccnc2)cc1	20.6µM	i	i	?	nt	nt
COc1ccc(Nc2nc3ccccc3nc2NS(=O)(=O)c2ccc(F)cc2)cc1	nt	nt	i	nt	nt	nt
CC(C)(C)C(=O)Nc1ccc(-c2nc3ccc(NC(=O)C(C)(C)C)cc3[nH]2)cc1	1.16µM	nt	i	0.651µM	nt	nt
CCOc1ccc(/C=C2/SC(=O)NC2=S)cc1	?	i	i	i	?	11µM
CCc1nc(NC(C)(C)C)c2cnn(-c3ccccc3)c2n1	18µM	i	i	?	i	i
CNC(=O)C1CCN(Cc2nnnn2-c2ccccc2)CC1	nt	nt	i	nt	nt	nt
CCCCCC(C)NC(=O)C1CC2CCC1C2 (stereo unspecified)	nt	nt	i	nt	nt	nt
Cc1ccc(SC2=C(N(C)C)C(=O)c3ccccc3C2=O)cc1	5.2µM	-64	i	4.6µM	nt	nt
COc1ccc(C(CC(=O)Nc2cc(C)ccn2)N2Cc3ccccc3C2=O)cc1 (stereo unspecified)	13µM	i	i	?	i	i
CCc1ccccc1OCCCOc1ccc(OC)cc1	i	i	i	i	i	i
CCNC(=S)NNC(=O)CSc1nc2ccccc2n1C	i	i	i	i	0.71µM	0.22µM
CNC(=O)/C(C#N)=C/c1c(N2CCN(c3ccccc3)CC2)nc2c(C)cccn2c1=O	14.6µM	i	i	?	i	i
Cc1nn(CCCC(=O)NCc2ccccc2Br)c(=O)c2c1sc1ccccc12	i	nt	i	i	nt	nt
